Laboratory results from PubChem BioAssay (Tox21).
Where “and” joins values, the source holds several entries; their conditions need not be identical. Equal values may be shown once. Records with an inconclusive call do not appear. Some structures have more than one record in an assay (separate samples or runs), and their calls can disagree. Calls of active or inactive are those of the source. Unless noted, calls come from the whole dose curve; as a rule, active = well fitted curve in the direction sought with a large enough effect in the repeat runs; inconclusive = weak or mixed curves; inactive = no such curve, though single readings can be large; an effect the other way counts as inactive or inconclusive.

Columns and labels:
[1] = qHTS assay to test for compound auto fluorescence at 535 nm (green) in HEK293 cells (AID 720680); settings: green autofluorescence 485/535 nm; series mostly up to 91.3 µM
[2] = qHTS assay to test for compound auto fluorescence at 460 nm (blue) in HEK293 cell free culture (AID 720681); settings: cell-free medium, autofluorescence 405/460 nm (blue); series mostly up to 91.3 µM
How it was run: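 Blue fluorescence (Ex 405/Em 460 nm, triamterene-equivalent) was read immediately after pin transfer of compound or DMSO into medium (DMEM, 10% FBS) without cells.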

[3] = qHTS assay to test for compound auto fluorescence at 535 nm (green) in HEK293 cell free culture (AID 720682); settings: cell-free medium, green autofluorescence 485/535 nm, stronger effect = higher value; series mostly up to 91.3 µM
How it was run: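 Compounds were pin-transferred into cell-free DMEM with 10% FBS, and green fluorescence was read at excitation 485 nm and emission 535 nm. Intensities were expressed as fluorescein-equivalent values.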

[4] = qHTS assay to test for compound auto fluorescence at 590 nm (red) in HEK293 cell free culture (AID 720683); settings: cell-free medium autofluorescence, Ex540/Em590 red; series mostly up to 91.3 µM
How it was run: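 Red-channel autofluorescence of compounds in culture medium (DMEM, 10% FBS), no cells, measured at 540/590 nm. Rose Bengal sodium is the reference fluorophore for equivalence.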

[5] = qHTS assay to test for compound auto fluorescence at 590 nm (red) in HepG2 cell free culture (AID 720684); settings: cell-free medium autofluorescence, red 540/590 nm; series mostly up to 91.3 µM
How it was run: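 Plate contents were MEM with 10% FBS plus test compound or DMSO, no cells. Fluorescence was recorded with 540 nm excitation and 590 nm emission.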

[6] = qHTS assay to test for compound auto fluorescence at 460 nm (blue) in HepG2 cell free culture (AID 720685); settings: Cell-free culture medium, blue autofluorescence 405/460 nm; series mostly up to 91.3 µM
How it was run: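 Compound (23 nL) or DMSO pinned into cell-free MEM with 10% FBS; blue fluorescence read at 405/460 nm excitation/emission, expressed as auto-fluorescence equivalency to triamterene.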

[7] = qHTS assay to test for compound auto fluorescence at 535 nm (green) in HepG2 cell free culture (AID 720686); settings: Cell-free medium, green autofluorescence 485/535 nm; series mostly up to 91.3 µM
[8] = qHTS assay to test for compound auto fluorescence at 460 nm (blue) in HepG2 cells (AID 720687); settings: autofluorescence 405/460 nm, 1 h; series mostly up to 91.3 µM
How it was run: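 Blue-channel autofluorescence (Ex/Em 405/460 nm, triamterene-equivalent) was measured after 1 hr compound exposure at 37 C, 5% CO2. Cells were HepG2, plated overnight at 37 C in MEM plus 10% FBS.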

[9] = molecular target: Glucocorticoid receptor (Homo sapiens) (UniProt P04150); assay: qHTS assay to identify small molecule agonists of the glucocorticoid receptor (GR) signaling pathway (AID 720691; active = well fitted activation curve with a large enough effect in the signal ratio in the repeat runs, not every such curve was filed as active; the % refers to the signal ratio); settings: GR-bla HeLa, beta-lactamase reporter ratio, 18 h; activation: at 62.4 µM (top of the series) unless noted
Sequence of Glucocorticoid receptor (Homo sapiens) (P04150 whole entry, looked up): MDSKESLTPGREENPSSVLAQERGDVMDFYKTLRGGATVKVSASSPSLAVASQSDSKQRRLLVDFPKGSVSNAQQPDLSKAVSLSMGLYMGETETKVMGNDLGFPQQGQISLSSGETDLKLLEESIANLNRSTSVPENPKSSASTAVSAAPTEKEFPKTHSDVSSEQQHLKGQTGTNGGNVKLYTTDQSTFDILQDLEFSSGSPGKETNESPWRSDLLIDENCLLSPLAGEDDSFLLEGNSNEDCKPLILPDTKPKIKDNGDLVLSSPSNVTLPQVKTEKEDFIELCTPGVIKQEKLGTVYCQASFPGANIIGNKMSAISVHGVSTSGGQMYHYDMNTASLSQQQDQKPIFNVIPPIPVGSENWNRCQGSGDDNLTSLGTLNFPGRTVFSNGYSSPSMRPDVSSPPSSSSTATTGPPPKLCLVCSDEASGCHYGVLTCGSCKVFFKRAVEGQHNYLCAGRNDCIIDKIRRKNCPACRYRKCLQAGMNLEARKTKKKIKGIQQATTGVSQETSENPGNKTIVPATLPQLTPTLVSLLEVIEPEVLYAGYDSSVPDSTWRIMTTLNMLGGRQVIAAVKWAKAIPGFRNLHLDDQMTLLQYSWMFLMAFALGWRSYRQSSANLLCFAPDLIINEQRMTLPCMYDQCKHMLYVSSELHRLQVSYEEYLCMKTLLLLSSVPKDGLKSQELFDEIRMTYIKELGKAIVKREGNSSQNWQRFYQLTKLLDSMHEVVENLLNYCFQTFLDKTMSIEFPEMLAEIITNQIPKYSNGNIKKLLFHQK
How it was run: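 Fluorescence intensity from LiveBLAzer B/G FRET substrate (2 h, room temperature) reports beta-lactamase expression driven by the glucocorticoid response element in GR-bla HeLa cells after 18 h compound exposure at 37 C.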

[10] = molecular target: Glucocorticoid receptor (Homo sapiens) (UniProt P04150); assay: qHTS assay to identify small molecule antagonists of the glucocorticoid receptor (GR) signaling pathway (AID 720692; active = well fitted inhibition curve with a large enough effect in the signal ratio in the repeat runs, not every such curve was filed as active; the % refers to the signal ratio; note: potency is the fitted concentration of half-maximal effect); settings: GR-bla HeLa, beta-lactamase FRET ratio, dexamethasone-stimulated, 18 h; series mostly up to 58.5 µM
How it was run: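 HeLa GR-bla cells; cmpd + dex 5 nM final, 18 h 37 C; LiveBLAzer B/G FRET substrate 2 h RT; fluorescence intensity read. Antagonist mode, qHTS.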

[11] = qHTS assay to identify small molecule antagonists of the glucocorticoid receptor (GR) signaling pathway - cell viability counter screen (AID 720693); settings: GR-bla HeLa viability, CellTiter-Glo luminescence, 18 h, with 5 nM dexamethasone present; series mostly up to 58.5 µM; note: nearly all actives have a fitted effect of over 55% in size; note: potency is the fitted concentration of half-maximal effect
[12] = qHTS assay for identifying genotoxic compounds that show differential cytotoxicity against isogenic chicken DT40 cell lines with known DNA damage response pathways - wild type cell line (AID 743012); settings: DT40 wild type chicken cells viability, CellTiter-Glo, 40 h; series mostly up to 68.4 µM; note: nearly all actives have a fitted effect of over 60% in size; note: potency is the fitted concentration of half-maximal effect
How it was run: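 Wild type DT40, 300 cells/well, ~0.5 h settle at 37 C/5% CO2; compounds in DMSO added by pintool; 40 h at 37 C/5% CO2; CellTiter-Glo, 30 min RT; luminescence.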

[13] = qHTS assay to identify small molecule antagonists of the androgen receptor (AR) signaling pathway - cell viability counter screen (AID 743033; note: nearly all actives have a fitted effect of over 45% in size); settings: AR-bla HEK293 viability, CellTiter-Glo luminescence, 16 h; series mostly up to 58.5 µM
[14] = qHTS assay to identify small molecule antagonists of the androgen receptor (AR) signaling pathway using the MDA cell line - cell viability counter screen (AID 743041; note: nearly all actives have a fitted effect of over 45% in size); settings: MDA-kb2 viability, CellTiter-Fluor, 16 h, cells co-treated with R1881 androgen agonist; series mostly up to 70.3 µM
How it was run: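 R1881-driven MDA-kb2 AR-luc cells, 3,000/well, were dosed with library compounds for 16 h; cell health came from CellTiter-Fluor fluorescence in the reporter wells.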

[15] = qHTS assay for identifying genotoxic compounds that show differential cytotoxicity against isogenic chicken DT40 cell lines with known DNA damage response pathways - Rev3 mutant cell line (AID 743014); settings: chicken DT40 Rev3-/- viability, CellTiter-Glo, 40 h; series mostly up to 68.4 µM; note: nearly all actives have a fitted effect of over 55% in size; note: potency is the fitted concentration of half-maximal effect
[16] = qHTS assay for identifying genotoxic compounds that show differential cytotoxicity against isogenic chicken DT40 cell lines with known DNA damage response pathways - Rad54/Ku70 mutant cell line (AID 743015); settings: DT40 Rad54/Ku70 mutant viability, CellTiter-Glo, 40 h; series mostly up to 66.8 µM; note: nearly all actives have a fitted effect of over 60% in size; note: potency is the fitted concentration of half-maximal effect
[17] = molecular target: Androgen receptor (Homo sapiens) (UniProt P10275); assay: qHTS assay to identify small molecule antagonists of the androgen receptor (AR) signaling pathway (AID 743035; active = well fitted inhibition curve with a large enough effect in the signal ratio in the repeat runs, not every such curve was filed as active; the % refers to the signal ratio); settings: HEK293 AR-UAS-bla, R1881-stimulated, beta-lactamase FRET, 16 h; series mostly up to 58.5 µM
Sequence of Androgen receptor (Homo sapiens) (P10275 whole entry, looked up): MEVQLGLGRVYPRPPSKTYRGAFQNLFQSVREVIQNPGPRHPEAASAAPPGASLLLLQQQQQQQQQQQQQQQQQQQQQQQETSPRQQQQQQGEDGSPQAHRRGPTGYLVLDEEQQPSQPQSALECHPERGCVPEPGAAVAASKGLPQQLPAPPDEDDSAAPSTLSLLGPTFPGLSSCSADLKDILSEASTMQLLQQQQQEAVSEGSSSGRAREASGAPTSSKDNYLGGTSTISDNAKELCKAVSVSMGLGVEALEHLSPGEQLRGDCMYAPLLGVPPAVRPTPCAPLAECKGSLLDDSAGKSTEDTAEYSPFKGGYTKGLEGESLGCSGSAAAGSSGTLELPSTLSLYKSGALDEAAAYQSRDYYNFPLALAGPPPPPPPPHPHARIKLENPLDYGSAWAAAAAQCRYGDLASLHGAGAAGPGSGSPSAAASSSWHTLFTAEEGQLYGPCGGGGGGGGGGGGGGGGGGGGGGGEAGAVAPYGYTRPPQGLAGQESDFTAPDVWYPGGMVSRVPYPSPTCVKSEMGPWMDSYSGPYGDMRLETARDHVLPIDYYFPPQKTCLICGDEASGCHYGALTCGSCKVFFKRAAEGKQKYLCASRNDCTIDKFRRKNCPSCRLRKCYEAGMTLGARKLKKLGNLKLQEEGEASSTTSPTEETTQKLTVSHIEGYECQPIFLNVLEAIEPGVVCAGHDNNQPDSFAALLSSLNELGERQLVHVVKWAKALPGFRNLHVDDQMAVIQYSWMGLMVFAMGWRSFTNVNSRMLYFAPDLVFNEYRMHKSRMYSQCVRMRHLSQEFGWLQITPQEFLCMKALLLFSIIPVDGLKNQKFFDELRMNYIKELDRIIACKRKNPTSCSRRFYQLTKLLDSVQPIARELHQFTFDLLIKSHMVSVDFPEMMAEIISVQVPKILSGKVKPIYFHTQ
How it was run: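 Fluorescence from a beta-lactamase FRET substrate (LiveBLAzer B/G, 2 h, room temperature) measured inhibition of R1881-stimulated signaling in GeneBLAzer AR-UAS-bla HEK293 cells exposed to compound for 16 h at 37C.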

[18] = molecular target: Androgen receptor (Homo sapiens) (UniProt P10275); assay: qHTS assay to identify small molecule agonists of the androgen receptor (AR) signaling pathway (AID 743036; active = well fitted activation curve with a large enough effect in the signal ratio in the repeat runs, with a control signal flat, not every such curve was filed as active; the % refers to the signal ratio); settings: HEK293 AR-UAS-bla GripTite, beta-lactamase FRET ratio, 16 h; series mostly up to 62.4 µM
How it was run: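 Activation was read as beta-lactamase FRET signal from LiveBLAzer B/G substrate, added for 2 h at room temperature. Before that, GeneBLAzer AR-UAS-bla GripTite (HEK293) cells had 16 h compound exposure at 37C.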

[19] = molecular target: Androgen receptor (Homo sapiens) (UniProt P10275); assay: qHTS assay to identify small molecule agonists of the androgen receptor (AR) signaling pathway using the MDA cell line (AID 743040; note: nearly all actives have a fitted effect of over 20% in size); settings: MDA-kb2 AR-luc cells, MMTV luciferase, 16 h, stronger effect = higher value; series mostly up to 70.3 µM
How it was run: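 After a 5 h incubation at 37C and 0% CO2, MDA-kb2 reporter cells were dosed with compounds in DMSO and kept 16 h under the same conditions. Luciferase activity was then read as luminescence with ONE-Glo.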

[20] = molecular target: Androgen receptor (Homo sapiens) (UniProt P10275); assay: qHTS assay to identify small molecule antagonists of the androgen receptor (AR) signaling pathway using the MDA cell line (AID 743042; note: nearly all actives have a fitted effect of over 55% in size); settings: MDA-kb2 AR-luc, MMTV luciferase, R1881 antagonist, 16 h; series mostly up to 70.3 µM
How it was run: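 Antagonist mode: compounds plus R1881 agonist added to MDA-kb2 AR-luc cells, incubated 16 h at 37C. Luciferase reporter luminescence quantified, with multiplexed CellTiter-Fluor readout for cell viability.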

Measured: Potency

C=C(C)C(=O)OCC(CC)(COC(=O)C(=C)C)COC(=O)C(=C)C
not listed: [15] | [16] | [17] | [18] | [19] | [20]
inactive: all other assays above

CC(C)(N=C=O)c1cccc(C(C)(C)N=C=O)c1
not listed: [17] | [18] | [19] | [20]
inactive: all other assays above

CC#C[C@]1(O)CC[C@H]2[C@@H]3CCC4=CC(=O)CCC4=C3[C@@H](c3ccc(N(C)C)cc3)C[C@@]21C
inactive: [1] | [2] | [3] | [4] | [5] | [6] | [7] | [8] | [9]
active: [11] 5.35 µM | [12] 5.96 µM and 30.6 µM | [15] 9.44 µM and 48.6 µM | [16] 5.96 µM and 21.7 µM

CCCCCC/C=C/CCCCCCCC(=O)O
not listed: [17] | [18] | [19] | [20]
inactive: all other assays above

CCCCC(CC)C(=O)OCCOCCOCCOC(=O)C(CC)CCCC (centres undefined)
active: [12] 21.7 µM
inactive and 19.3 µM (active): [15]
not listed: [8]
inactive: all other assays above

CC1COc2ccccc2N1C(=O)C(Cl)Cl (centres undefined)
active: [15] 30.6 µM and 24.3 µM | [16] 61 µM and 38.5 µM
not listed: [10] | [12] | [14] | [17] | [18] | [19] | [20]
inactive: all other assays above

CCc1ccccc1O
not listed: [17] | [18] | [19] | [20]
inactive: all other assays above

c1ccc2[nH]cnc2c1
not listed: [9] | [10] | [17] | [18] | [19] | [20]
inactive: all other assays above

NS(=O)(=O)c1cc2c(cc1Cl)NC=NS2(=O)=O
not listed: [9] | [10] | [17] | [18] | [19] | [20]
inactive: all other assays above

CC1=C(CC(=O)O)c2cc(F)ccc2/C1=C\c1ccc(S(C)=O)cc1 (centres undefined)
inactive and 68.6 µM (active): [12]
active: [15] 6.86 µM
inactive and 24.3 µM (active): [16]
not listed: [17] | [18] | [19] | [20]
inactive: all other assays above

CCC(C)C=O (centres undefined)
not listed: [9] | [10] | [17] | [18] | [19] | [20]
inactive: all other assays above

Oc1ccc2ccccc2c1N=Nc1ccccc1
not listed: [9] | [10] | [17] | [18] | [19] | [20]
inactive: all other assays above

COCC(C)O (centres undefined)
not listed: [17] | [18] | [19] | [20]
inactive: all other assays above

CCCCCCCCCCC=CC1CC(=O)OC1=O (centres undefined)
active: [10] 15.6 µM and 49 µM
not listed: [15] | [17] | [18] | [19] | [20]
inactive: all other assays above

CC1=CC[C@H]2C[C@@H]1C2(C)C
not listed: [9] | [10] | [17] | [18] | [19] | [20]
inactive: all other assays above
